# Laboratory results: the supplement of paper PMC6992640
# System: HCI01 (cells of a triple-negative basal-like breast cancer xenograft)
# Assay: cell viability (% of vehicle); higher = less cytotoxic
# Conditions: 1 µM; 72 h
# 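Also: cells dissociated from PDX tumors propagated in female NSG mouse mammary fat pads, vehicle control 0.1% DMSO.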
row,Compound,cell viability
1,COc1cc(C(=O)O)ccc1NC(=O)C1NC(CC(C)(C)C)C(C#N)(c2ccc(Cl)cc2F)C1c1cccc(Cl)c1F (configuration not stated),95.1
2,CC(NCCCc1cccc(C(F)(F)F)c1)c1cccc2ccccc12 (configuration not stated) [Cinacalcet],102
3,Cl.Clc1ccccc1CN1CCc2sccc2C1 [Ticlopidine HCl],99.4

# System: UCD52 (cells of a triple-negative basal-like breast cancer xenograft)
# Assay: as above
# Conditions: 1 µM; 72 h
row,Compound,cell viability
1,Cc1ccc(-n2[nH]c(C)c(NN=C3C=CC=C(c4cccc(C(=O)O)c4)C3=O)c2=O)cc1C [Eltrombopag],94.6
2,Oc1c(Cl)cc(Cl)c2cccnc12 [Chloroxine],96.7
3,CCN(CC)CCCC(C)Nc1ccnc2cc(Cl)ccc12.O=P(O)(O)O.O=P(O)(O)O (configuration not stated) [Chloroquine diphosphate],68.5
4,COC(=O)NC(C(=O)NC(Cc1ccccc1)C(O)CN(Cc1ccc(-c2ccccn2)cc1)NC(=O)C(NC(=O)OC)C(C)(C)C)C(C)(C)C (configuration not stated) [Atazanavir],80.2
5,COc1cc2nccc(Oc3ccc(NC(=O)C4(C(=O)Nc5ccc(F)cc5)CC4)cc3)c2cc1OC.O=C(O)CC(O)C(=O)O [Cabozantinib malate (XL184)],93.9
6,O=C(C=Cn1cnc(-c2cc(C(F)(F)F)cc(C(F)(F)F)c2)n1)NNc1cnccn1,59.5
7,Nc1ccn(C2OC(CO)C(O)C2O)c(=O)n1 (configuration not stated) [Cytarabine],106
8,CO[C@H]1/C=C/O[C@@]2(C)Oc3c(C)c(O)c4c(O)c(c(/C=N/N5CCN(C6CCCC6)CC5)c(O)c4c3C2=O)NC(=O)/C(C)=C\C=C\[C@H](C)[C@H](O)[C@@H](C)[C@@H](O)[C@@H](C)[C@H](OC(C)=O)[C@@H]1C [Rifapentine],88.8
9,CS(=O)(=O)O.Cc1c(O)cccc1C(=O)NC(CSc1ccccc1)C(O)CN1CC2CCCCC2CC1C(=O)NC(C)(C)C (configuration not stated) [Nelfinavir Mesylate],61.6
10,CCN(CC)CCNC(=O)c1c(C)[nH]c(C=C2C(=O)Nc3ccc(F)cc32)c1C.O=C(O)CC(O)C(=O)O [Sunitinib malate],64.6
11,N.N.O=C([O-])C1(C(=O)[O-])CCC1.[Pt+2] [Carboplatin],80.1
12,CC(NCCCc1cccc(C(F)(F)F)c1)c1cccc2ccccc12.Cl (configuration not stated) [Cinacalcet HCl],85.7
13,COC(=O)c1ccc2c(c1)NC(=O)C2=C(Nc1ccc(N(C)C(=O)CN2CCN(C)CC2)cc1)c1ccccc1 [Nintedanib (BIBF 1120)],46
14,COc1cc(C(=O)NS(=O)(=O)c2ccccc2C)ccc1Cc1cn(C)c2ccc(NC(=O)OC3CCCC3)cc12 [Zafirlukast],95.3
15,CCC(=C(c1ccccc1)c1ccc(OCCN(C)C)cc1)c1ccccc1.O=C(O)CC(O)(CC(=O)O)C(=O)O [Tamoxifen Citrate],101
16,CCCCc1oc2ccc(NS(C)(=O)=O)cc2c1C(=O)c1ccc(OCCCN(CCCC)CCCC)cc1.Cl [Dronedarone HCl],86.5
17,CC(C)CC(NC(=O)CNC(=O)c1cc(Cl)ccc1Cl)B(O)O (configuration not stated),24.9
18,COC(=O)C1=C(C)NC(C)=C(C(=O)OCCN(C)Cc2ccccc2)C1c1cccc([N+](=O)[O-])c1.Cl (configuration not stated) [Nicardipine HCl],94.4
19,CCOc1cc2ncc(C#N)c(Nc3ccc(F)c(Cl)c3)c2cc1NC(=O)C=CCN(C)C [Pelitinib (EKB-569)],27
20,CCOC(=O)c1c(CSc2ccccc2)n(C)c2cc(Br)c(O)c(CN(C)C)c12.Cl [Arbidol HCl],78.9

row,Compound,cell viability
1,CN(C)CCOc1ccc(C(=C(CCCl)c2ccccc2)c2ccccc2)cc1.O=C(O)CC(O)(CC(=O)O)C(=O)O [Toremifene Citrate],98.4
2,CN(C)c1ccc(O)c2c1CC1CC3C(N(C)C)C(=O)C(C(N)=O)=C(O)C3(O)C(=O)C1=C2O.Cl (configuration not stated) [Minocycline HCl],100
3,CC(Oc1cc(-c2cnn(C3CCNCC3)c2)cnc1N)c1c(Cl)ccc(F)c1Cl [(R)-Crizotinib],67.6
4,CC(C)(C)NC(=O)C1CC2CCCCC2CN1CC(O)C(Cc1ccccc1)NC(=O)C(CC(N)=O)NC(=O)c1ccc2ccccc2n1.CS(=O)(=O)O (configuration not stated) [Saquinavir mesylate],89.5
5,O=C1C=CC=CC1=C1NC(=C2C=CC=CC2=O)N(c2ccc(C(=O)O)cc2)N1 [Deferasirox],92
6,Cl.OC(c1cc(C(F)(F)F)nc2c(C(F)(F)F)cccc12)C1CCCCN1 (configuration not stated) [Mefloquine hydrochloride],66
7,O=C(NC1CCN(CCCCC2(C(=O)NCC(F)(F)F)c3ccccc3-c3ccccc32)CC1)c1ccccc1-c1ccc(C(F)(F)F)cc1 [Lomitapide],56.3
8,CCCCCCCCOc1ccccc1C(=O)Nc1ccc(C(=O)OCC[N+](C)(CC)CC)cc1.[Br-] [Otilonium Bromide],100
9,COc1cc(Nc2c(C#N)cnc3cc(OCCCN4CCN(C)CC4)c(OC)cc23)c(Cl)cc1Cl [Bosutinib (SKI-606)],30.4
10,CNC(=O)c1cc(Oc2ccc(NC(=O)Nc3ccc(Cl)c(C(F)(F)F)c3)c(F)c2)ccn1 [Regorafenib],80.7
11,COC1=C(OC)C(=O)C(CCCCCCCCCCO)=C(C)C1=O [Idebenone],90.2
12,Nc1ncn(C2OC(CO)C(O)C2O)c(=O)n1 (configuration not stated) [5-Azacytidine],70.1
13,CC(C)C[C@H](NC(=O)[C@H](Cc1ccccc1)NC(=O)c1cnccn1)B(O)O [Bortezomib],21.6
14,CC(C)Nc1cc(-c2c[nH]c(C(=O)NC(CO)c3cccc(Cl)c3)c2)c(Cl)cn1 (configuration not stated),59.1
15,COc1cc(Nc2ncc(F)c(Nc3ccc4c(n3)N(COP(=O)(O)O)C(=O)C(C)(C)O4)n2)cc(OC)c1OC [Fostamatinib (R788)],92.3
16,CNCCCC12CCC(c3ccccc31)c1ccccc12.Cl [Maprotiline HCl],81.1
17,COc1cc(C(=O)O)ccc1NC(=O)C1NC(CC(C)(C)C)C(C#N)(c2ccc(Cl)cc2F)C1c1cccc(Cl)c1F (configuration not stated),89.1
18,CC(NCCCc1cccc(C(F)(F)F)c1)c1cccc2ccccc12 (configuration not stated) [Cinacalcet],78.1
19,Cl.Clc1ccccc1CN1CCc2sccc2C1 [Ticlopidine HCl],97.4
